Screen size: about 280,000 compounds; about 1,100 (0.39%) were called active. About 7% were inconclusive and are not listed. Calls come from the whole dose curve; as a rule, active = well fitted inhibition curve with a large enough effect; inconclusive = small, poorly fitted or top-dose-only effect, or effect the other way; inactive = flat fitted curve, though single readings scatter. The full list was thinned out, with actives kept by preference.
Molecular target: Microtubule-associated protein tau (Homo sapiens) (UniProt P10636)
Assay: qHTS for Inhibitors of Tau Fibril Formation, Fluorescence Polarization; note: nearly all actives have a fitted effect of over 55% in size
Details: K18 P301L tau heparin fibrillization, Alexa594 FP, 6 h; series mostly up to 57.7 µM; activity, negative = inhibition: at the top concentration
From the text: NIH Molecular Libraries Probe Production Network [MLPCN]
NIH Chemical Genomics Center [NCGC]
Assay Provider: Carlo Ballatore, University of Pennsylvania
The microtubule-associated protein tau is an abundant protein in the axons of neurons that stabilizes microtubules. With its ability to modulate microtubule dynamics, tau contributes directly or indirectly, to key structural and regulatory cellular functions. Particularly important is the influence tau exerts on axonal transport, which allows signaling molecules, trophic factors and other essential cellular constituents to travel along the axons. Under pathological conditions, tau becomes sequestered into insoluble aggregates called neurofibrillary tangles. This phenomenon is believed to have pathological consequences by promoting axonal transport deficits that ultimately lead to synaptic dysfunction and neuronal loss. To identify inhibitors of tau aggregation, a heparin-induced tau fibril formation assay was used that employed a recombinantly expressed fragment of tau, K18 (Q242-E372), bearing a P301L mutation (Gustke et al. 1994; Hong et al. 1998).
Gustke, N., B. Trinczek, et al. (1994). "Domains of tau protein and interactions with microtubules." Biochemistry 33(32): 9511-22.
Hong, M., V. Zhukareva, et al. (1998).
Li, W. and V. M. Lee (2006). "Characterization of two VQIXXK motifs for tau fibrillization in vitro." Biochemistry 45(51): 15692-701.
von Bergen, M., S. Barghorn, et al. (2001). "Mutations of tau protein in frontotemporal dementia promote aggregation of paired helical filaments by enhancing local beta-structure." J Biol Chem 276(51): 48165-74.
NCGC Assay Protocol Summary:
For screening, 2 uL/well human K18 P301L (15 uM unlabeled and 0.24 uM Alexa 594-labeled tau final concentrations) in reagent buffer (100 mM sodium acetate pH 7) was dispensed into black solid 1536-well plates (Grenier) using a solenoid-based dispenser. Following transfer of 23 nL compound or DMSO vehicle by a pin tool, 2 uL/well heparin (20 uM final concentration) in reagent buffer was added and the plate centrifuged 15 s at 1000 RPM. Plates were incubated 6 hr at 37 C and then 1 uL/well ThT (30 uM final concentration) was added. After a 1 hr ambient incubation, the plates were read by an Envision (Perkin Elmer) to monitor Alexa 594 FP (555 nm excitation and 632 nm emission).
Keywords: NIH Roadmap, MLPCN, MLI, MLSMR, NCGC, qHTS, tau, tauopathies, Alzheimer's disease, fibril, neurodegeneration, aggregation
% is set by controls: 0 for no effect and ±100 for the full control effect; potency is the fitted concentration of half-maximal effect.

Microtubule-associated protein tau (Homo sapiens), sequence (P10636 561-689 P618L limits assumed): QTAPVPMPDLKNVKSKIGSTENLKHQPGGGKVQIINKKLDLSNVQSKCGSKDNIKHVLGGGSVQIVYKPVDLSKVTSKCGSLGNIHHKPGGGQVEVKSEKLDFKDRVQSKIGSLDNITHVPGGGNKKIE

Potency, active:
CCc1ccc(-c2cc(C(=O)NCc3ccco3)c3ccccc3n2)s1 28.2 µM, Cc1ccc(-c2nn(-c3ccccc3)cc2C(=O)Nc2cccc(S(=O)(=O)N3CCOCC3)c2)cc1 14.1 µM, CC(C)c1ccc(NS(=O)(=O)c2ccc3[nH]cc(C(=O)NC4CCCC4)c(=O)c3c2)cc1 11.2 µM, CC(=O)Nc1ccc2nc(SCCOc3cc(C)cc(C)c3)sc2c1 12.6 µM, O=C(CCN1C(=O)/C(=C/c2cccs2)SC1=S)NNC(=O)c1cccc(O)c1 35.5 µM, Fc1ccc(Nc2nc(SCc3ccccc3Cl)nc3ccccc23)cc1 6.31 µM, CC(C)c1ccc2oc(-c3cc(NC(=O)c4cccs4)ccc3Cl)nc2c1 12.6 µM, Oc1c(C=Nc2cccc3nsnc23)ccc2ccccc12 3.98 µM, Cc1ccc(NC(=O)Nc2cc(-c3ccccc3)nn2C)cc1Cl 14.1 µM, O=C(Cn1c(=O)n(Cc2ccccc2)c(=O)c2sc3ccccc3c21)Nc1ccccc1F 28.2 µM, CN(C)N=Nc1ccc2nc[nH]c2c1 8.91 µM, O=C(COC(=O)CCCSc1nc2ccccc2[nH]1)Nc1ccc(Oc2ccccc2)cc1 15.8 µM, CCNS(=O)(=O)c1ccc(NC(=O)Nc2cccc(C(F)(F)F)c2)cc1 25.1 µM, O=C(Nc1ccc2ccccc2c1)Nc1ccc2snnc2c1 11.2 µM, COc1ccc2[nH]cc(/C=C(/C#N)S(=O)(=O)c3ccccc3)c2c1 28.2 µM, CC(=O)Oc1c2c(c3c(c1CC=C(C)C)O[C@@]14C(=CC5CC1C(C)(C)OC4(C/C=C(\C)C(=O)O)C5=O)C3=O)OC(C)(CCC=C(C)C)C=C2 (stereo partly drawn) 35.5 µM, COc1ccc2c(c1OC)C(=O)OC2Nc1nc(-c2ccccc2)cs1 (stereo not drawn) 31.6 µM, CSc1nc(Nc2ccc(F)cc2)cc(-c2ccccc2)n1 15.8 µM, O=C(Nc1ccc(Br)cc1)c1ccc(Br)c(S(=O)(=O)NCc2ccccc2)c1 12.6 µM, Nc1ccc2nc3c(=O)[nH]c(=S)[nH]c3nc2c1 2.24 µM, c1ccc(CSc2nnc(-c3ccco3)c(-c3ccco3)n2)cc1 12.6 µM, O=C(Nc1ccccc1)Nc1nnc(COc2ccccc2F)s1 14.1 µM

activity, negative = inhibition, inactive:
O=C(COC(=O)c1ccccc1)Nc1cccc(S(=O)(=O)N2CCOCC2)c1 -4.57%, Cc1cc(C)c(NC(=O)Cn2c(SCC(=O)NCc3ccccc3)nc3ccccc32)c(C)c1 2.13%, COc1ccc(-n2c(SCC(N)=O)nc3c(oc4ccccc43)c2=O)cc1 -5.07%, COc1ccc2c(c1OC)C(=O)OC2c1c(O)nc(SC)n(-c2ccccc2)c1=O (stereo not drawn) -8.67%, Cc1c(Cl)cccc1-c1ccc(CNCCCSc2nnnn2C)o1 11.9%, CCOc1ccc(CNC(=O)Cn2cc3c(n2)-c2c(oc(C(=O)N4CCCC4)c2C)CC3)cc1 1.02%, Cc1ccc(-c2nc3ccccc3[nH]c2=O)cc1 -0.895%, Cc1ccnc(SCC(N)=O)n1 -0.201%, O=C(Cn1c(-c2cccs2)cc2ccccc21)NCCc1ccc(Cl)cc1 -7.69%, Cc1cc(Nc2ccccc2)nc(N)n1 2.32%, CCCOc1ccc(NC(=O)CC2C(=O)N(c3ccccc3)C(=O)N2Cc2ccco2)cc1 (stereo not drawn) -1.22%, Cc1cccc(N2CCN(C(=O)c3cnc(N4CCCC4)nc3C)CC2)c1C 3.19%, O=C(CSc1nc(Nc2ccc(F)c(F)c2)c2ccccc2n1)c1ccc(Cl)cc1 -2.77%, c1ccc2c(Nc3ccncc3)nc(-c3ccoc3)nc2c1 2.73%, CC/C(O)=N\S(=O)(=O)c1ccc(N=NN(C)C)cc1 1.65%, COc1ccc(-c2nn(-c3ccccc3)cc2/C=C\C(=O)Nc2ccc(C(=O)O)cc2)cc1 -13.7%, c1ccc2c(NCC3CCCO3)nc(-c3ccncc3)nc2c1 (stereo not drawn) -0.627%, CCOC(=O)C1CCCN(C(=O)c2ccc(-n3ccc4ccccc43)s2)C1 (stereo not drawn) 17.1%, CCN1C(=O)c2ccccc2S(=O)c2ccc(C(=O)NCc3ccc(F)cc3)cc21 (stereo not drawn) -1.93%, O=C(CSc1nc(-c2cccc(F)c2)[nH]c1-c1ccccc1)Nc1ccc2c(c1)OCO2 -13.5%, COc1ccc(-c2nc(SCC(=O)N3CCCCC3C)n[nH]2)cc1 (stereo not drawn) 0.155%, Cc1ccc(N(C)C(=O)C2CCN(S(=O)(=O)c3ccc4c(c3)CCCN4C(=O)C3CCC3)CC2)cc1 3.78%, Cc1nnc(N2CCC(C(=O)Nc3ccc(F)cc3)CC2)c2nn(-c3ccc(Cl)cc3)c(C)c12 -13.4%, C(=N\N1CCN(c2ccccn2)CC1)/C1=C(N2CCOCC2)C(=C/c2ccccc2)/CC1 2.73%, CCc1nnc(NC(=O)CCCSc2nc3ccccc3[nH]2)s1 -0.721%, COc1ccc(-c2csc(NC3OC(=O)c4ccccc43)n2)cc1 (stereo not drawn) -9.14%, COc1ccccc1-c1nnc(SCC(N)=O)o1 1.99%, CCN(CC)CC(=O)c1c[nH]c2ccc(OC)cc12 16.4%, O=C(OCc1cc(=O)n2nc(C3CC3)sc2n1)c1ccccc1Cl 2.73%, O=C(Cn1ncc2c3ccccc3n(Cc3ccccc3)c2c1=O)NC1CCCCCC1 -3.1%, COc1ccc(/C=C2\SC(=S)N(CC(=O)NNC(=O)c3ccncc3)C2=O)cc1 0.355%, O=[N+]([O-])c1ccc(N=Cc2c(O)ccc3ccccc23)cc1 -5.84%, COc1ccc(Cl)cc1NC(=O)C(C)Sc1nc2c(c(=O)[nH]1)CCCC2 (stereo not drawn) -9.47%, Cc1nc(SCCOc2ccc(Cl)cc2)[nH]c(=O)c1Cc1ccccc1 -15.5%, CN(C)S(=O)(=O)c1cccc(C(=O)Nc2cccnc2)c1 4.52%, COc1ccc(C2CC(c3ccccc3)=NN2C(=O)CSc2nccc(=O)[nH]2)cc1 (stereo not drawn) 3.39%, Cc1nn(C)c2c1c(C(F)(F)F)cc(=O)n2C(C)C(=O)NCc1ccc(Cl)cc1 (stereo not drawn) 8.26%, COc1ccc(NS(=O)(=O)c2ccc(Oc3c(C#N)cccc3C#N)cc2)cc1 -8.14%, COc1ccccc1N1CCN(C2C(=O)c3ccccc3N2C(C)=O)CC1 (stereo not drawn) 1.47%, COc1ccc(OC)c(-c2noc(N3CCN(c4cc(Cl)ccc4C)CC3)n2)c1 5.31%, COc1ccc(N2C(=O)CSC23C(=O)N(Cc2cccc(F)c2)c2ccccc23)cc1Cl (stereo not drawn) -10.2%, Brc1ccc(CSc2ccc(-c3ccco3)nn2)cc1 -0.453%, CCOC(=O)c1ccc(NC(=O)CSc2nc3c([nH]c4ccccc43)c(=O)n2C)cc1 6.83%, O=C(Nc1nnc(SCc2ccccc2)s1)c1ccco1 -10.1%, COc1ccc(NC(=O)CSc2nc3ccccc3[nH]2)cc1 -11%, COc1ccc(N(C(=O)c2cccnc2)S(=O)(=O)c2ccc3c(c2)n(C)c(=O)n3C)cc1 -5.86%, CN(C)c1cccc(C(=O)Nc2nc3ccc(S(=O)(=O)NC(C)(C)C)cc3s2)c1 -6.9%, NS(=O)(=O)c1ccc(CCNC(=O)Nc2ccc(Cl)cc2)cc1 -2.66%, Cc1ccc(S(=O)(=O)c2ccc(Oc3ccccc3)cc2)cc1 -4.08%, CC1CCC(NS(=O)(=O)c2ccc3c(c2)n(C)c(=O)c(=O)n3C)CC1 (stereo not drawn) -2.24%, Cc1cccc(Nc2cc(C)nc(-n3nc(C)cc3C)n2)c1 6.4%, COc1ccc(Cc2nc3ccc(C(=O)NCc4ccccc4C)cc3o2)cc1 -4.5%, Cc1cc(C)c2sc(NC(=O)c3ccc(S(=O)(=O)N4CCCC4)cc3)nc2c1 -16.1%, CCc1ccccc1NC(=O)N1CCC2(CC1)Oc1ccccc1C(=O)N2Cc1ccccc1F 0.521%, O=C(Nc1cccc(NC(=O)c2ccc(Br)cc2)c1)c1ccccc1 -12.3%, O=C(NCCOc1ccccc1F)Nc1ccc(Br)cc1 -10.5%, CNc1nc(-c2ccccc2OC)nc2ccccc12 -6.15%, CCN1CCc2nc3sc(C(=O)Nc4ccccc4OC(F)(F)F)c(N)c3cc2C1 7.89%, CCOC(=O)c1cnc2[nH]c3ccccc3n2c1=O 2.71%, Cc1cc(C)c2oc(C(=O)Nc3c(C(=O)Nc4ccccc4)oc4ccccc34)cc(=O)c2c1 -9.93%, COc1ccc(OC)c(NC(=O)Cn2c(=O)n(Cc3ccccc3)c(=O)c3ccccc32)c1 -13%, CSc1ccc(S(=O)(=O)NC2CCCCC2)cc1 -22.1%, CSc1ncc(Cl)c(C(=O)Nc2ccc(S(=O)(=O)N3CCCC(C)C3)cc2)n1 (stereo not drawn) -18%, CC(C)C[C@H](NC(=O)Nc1cccc(C(F)(F)F)c1)C(=O)O 2.26%, Cc1ccc(OCCSc2nc3ccc(NC(=O)COc4ccc(C)cc4)cc3s2)cc1 1.12%, Clc1ccc(CSc2nncn3c2cc2occc23)cc1 -6.93%, CC1=C/C(=N\S(=O)(=O)c2ccccc2)C(C(C)C)=CC1=O -2.92%, CC1CCCCN1CC(=O)N1CCCc2c1c(=O)oc1ccc(OCc3ccccc3)cc21 (stereo not drawn) -4.88%, COc1ccc(OC)c(CNC(=O)Cn2nc(C)c3c(C)n(-c4ccccc4)nc3c2=O)c1 -0.531%, COc1ccc(-c2cc(C(F)(F)F)n3nc(-c4ccccc4)cc3n2)cc1OC -7.35%, Fc1ccc(C(Nc2ccc(Cl)c(C(F)(F)F)c2)c2nnc(-c3ccccc3)o2)cc1 (stereo not drawn) -9.8%, Cc1ccc(N(CC(=O)NCC(C)c2ccccc2)S(=O)(=O)N(C)C)cc1 (stereo not drawn) -10.6%, CCCC(=O)Nc1cc(C(=O)NCc2ccc(OC)cc2)ccc1S(=O)(=O)c1ccc(Cl)cc1 -4.05%, Cc1ccc(C)c(S(=O)(=O)c2nnn3c2nc(N2CCOCC2)c2sccc23)c1 -0.999%, Cc1ccc(Cn2c(=O)n(CCCC(=O)NCc3ccccc3Cl)c(=O)c3ccccc32)cc1 -9.9%, CCOc1ccccc1NC(=O)Cn1c(=O)n(Cc2ccco2)c(=O)c2sc3ccccc3c21 -2.71%, O=C(CCC(=O)N1CC2CCCN2c2ccccc21)NCc1ccccc1Cl (stereo not drawn) 5.73%, CCc1ccccc1NC(=O)N1CCN(C(=O)c2nsc3ccccc23)CC1 -1.92%, CCOc1ccc(-c2nonc2NC(=O)c2oc3ccc(CC)cc3c2C)cc1 -19.5%, N#C/C(=C\c1ccccc1C(F)(F)F)C(=O)Nc1ccccc1F 0.663%, O=C(CCCN1C(=O)/C(=C/c2ccccc2)SC1=S)Nc1ccc(O)cc1 -0.488%

— PubChem BioAssay AID1468 (National Center for Advancing Translational Sciences (NCATS), 2008)
